From PubChem BioAssay (NCI)
The panel holds about 83,000 compounds, 20% with a hit somewhere; the sample as a whole holds those more often.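 Growth was measured after 48 h exposure to one concentration of compound in 96-well plates. Values under 10 count as active.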 A number with no mark means an inactive call. Activity calls are given as the source filed them.

How the values were obtained:
Experiment in all cases: NCI-60 one-dose screen, 48 h (100 = growth as untreated, 0 = no growth, -100 = all killed)
Settings in all cases: 10 µM unless noted
NCI-H23 lung = test system: NCI-H23 lung
NCI-H226 lung = test system: NCI-H226 lung
NCI-H322M lung = test system: NCI-H322M lung
HOP-62 NSCLC = test system: HOP-62 NSCLC
NCI-H460 lung = test system: NCI-H460 lung
HOP-92 NSCLC = test system: HOP-92 NSCLC
NCI-H522 lung = test system: NCI-H522 lung
A549/ATCC NSCLC = test system: A549/ATCC NSCLC
786-0 renal = test system: 786-0 renal
COLO 205 colon = test system: COLO 205 colon

Row | SMILES | growth (NCI-H23 lung) | growth (NCI-H226 lung) | growth (NCI-H322M lung) | growth (HOP-62 NSCLC) | growth (NCI-H460 lung) | growth (HOP-92 NSCLC) | growth (NCI-H522 lung) | growth (A549/ATCC NSCLC) | growth (786-0 renal) | growth (COLO 205 colon)
1 | CCCNNC(=O)c1ccc(-c2ccc(NC(=O)CCCCCCC(=O)N[C@H](C(=O)N3C[C@H](O)C[C@H]3C(=O)N[C@@H](C)c3ccc(-c4scnc4C)cc3)C(C)(C)C)cc2)cc1 | 37.3% | 46.5% | 34.7% | 27.8% | 31.8% | -26.7% (active) | 10% | 72.4% | 36.9% | -31.1% (active)
2 | CC(=O)Nc1cc(N2CCOCC2)c2nc(NC(=O)c3[nH]c(C)c(Cl)c3Cl)sc2c1 | 77.2% | 37.3% | 92.1% | 69.2% | 64% | 119% | 71.8% | 71.9% | 44.5% | 104%
3 | O=[N+]([O-])c1ccc(NC(=S)NNC(=S)Nc2ccc(Br)cc2)cc1 | 86.1% | 97.3% | 63.3% | 94.9% | 97.6% | 99.9% | 81.1% | 83.9% | 99.2% | 112%
4 | Cn1cc(C2=C(c3coc4cc(Br)ccc34)C(=O)NC2=O)c2ccccc21 | 86.8% | 74.8% | 82.2% | 71% | 98.6% | 93.4% | 72% | 71.6% | 83.7% | 71.3%
5 | CN1CCC[C@]2(C)[C@H]3CC[C@@H]4[C@@H]5[C@H]6OC[C@@]5(CCC6(C)C)CC[C@@]4(C)[C@]3(C)CC[C@H]2C1(C)C | 91% | 93.2% | 87.8% | 94.2% | 1.69% (active) | 50.6% | 96.3% | 71.7% | 84.4% | -8.01% (active)
6 | Cc1csc(/N=C(N)/N=C(\N)c2cccs2)n1 | 90.5% | 99.1% | 100% | 103% | 104% | 69.1% | 98.9% | 102% | 112% | 109%
7 | CC(=C(c1ccc(OCCN2CCCC2)cc1)c1ccc(OCCN2CCCC2)cc1)c1ccc(Cl)cc1 | 60.7% | 80% | 15.6% | -68.7% (active) | -52.2% (active) | -1.74% (active) | -48.5% (active) | -61.8% (active) | -85.9% (active) | -74.4% (active)
8 | CCc1cc(OC(=O)N2CCC(N3CCCCC3)CC2)ccc1Nc1cc(-c2ccc(-n3cccn3)cc2)[nH]n1 | 80.3% | 77.9% | 101% | 66.3% | -15.5% (active) | 103% | 96.2% | 53.8% | 58% | 60.1%
9 | O=C(Nc1ccccc1)Nc1nc2ccc([N+](=O)[O-])cc2[nH]1 | 39.5% | 55.4% | 58.5% | 105% | 44.1% | -5.31% (active) | 28.4% | 56.7% | 67.5% | 88.7%
10 | C#C[C@]1(O)CC[C@H]2[C@@H]3CC=C4c5sc(Nc6ccc(C)cn6)nc5CC[C@]4(C)[C@H]3CC[C@@]21C | 1.46% (active) | 11.5% | 25.1% | 6.21% (active) | 5.32% (active) | -1.7% (active) | -21.5% (active) | 16.6% | -53.2% (active) | -24.4% (active)
11 | O=C(/C=C/c1ccccc1)c1cccc(O)c1 | 104% | 93.4% | 93.4% | 105% | 101% | 96.1% | 95.1% | 92.7% | 94.6% | 110%
12 | COC(=O)c1cccc(NC2=CC(=O)C(C)=C(C)C2=O)c1 | 63.9% | 95% | 104% | 97.4% | 104% | 123% | 93.6% | 109% | 101% | 114%
13 | C#Cc1nc(/C=C/C(=O)NO)cs1 | -86.7% (active) | 75.8% | 82.5% | 48.5% | 63.4% | -79.5% (active) | -60% (active) | 69.6% | -76.5% (active) | 79.8%
14 | O=C(Nc1ccc(Cl)c(C(F)(F)F)c1)Nc1ccc2oc(=O)ccc2c1 | 4.85% (active) | 26.6% | 60.5% | 73.4% | 18.1% | -1.84% (active) | 20.3% | 39.8% | 70.3% | 58%
15 | O=C(CCCCCCNC(=O)c1csc(Br)n1)NO | 47.7% | 79% | 61.6% | 48.2% | 34.9% | 5.32% (active) | 15.7% | 34.8% | 72.4% | 20.9%
16 | O=C(CSc1nc2ccccc2c(=O)n1-c1ccccc1)N/N=C/c1ccc(Oc2ccc(Cl)cc2)cc1 | 39.1% | 72.1% | 84.5% | 59.1% | 32.1% | 66.7% | 49.6% | 41.7% | 53.2% | 49.2%
17 | CN1CCN(CCCCCC(=O)Nc2nc(-c3cccc(NS(=O)(=O)c4cccc5c(N(C)C)cccc45)c3)cs2)CC1 | 65.2% | 85.9% | 96% | 90.3% | 79.3% | 32.4% | 91.8% | 70.9% | 79% | 82.4%
18 | OCC(Nc1ncnc2ccc(-c3cnc4cnccn34)cc12)c1ccccc1 (stereo not given) | 57.8% | 67.5% | 40% | 79.8% | 89.4% | 59.3% | 43.5% | 74.2% | 64.4% | 98.2%
19 | CCNCCOc1ccc(/C(=C(/CC)c2ccc(Cl)cc2)c2ccc(OCCCN(C)C)cc2)cc1 | -87.3% (active) | -66.4% (active) | -95.4% (active) | -80.1% (active) | -74.2% (active) | -74.6% (active) | -76.7% (active) | -60.9% (active) | -86% (active) | -82.3% (active)
20 | O=S(=O)(Oc1ccc(-c2cn3ccsc3n2)cc1)c1cccc(C(F)(F)F)c1 | 109% | 90.2% | 103% | 110% | 104% | 106% | 94.6% | 98.9% | 102% | 113%
21 | COc1ccc2c(c1)c(-c1nnc(N)nc1-c1c[nH]c3ccc(F)cc13)cn2C | 44.6% | 57.8% | 87% | 54.7% | 15.1% | 68.7% | 27.2% | 50.7% | 46% | 41.4%
22 | O=C1CSC(c2cn(-c3ccccc3)nc2-c2ccc(Cl)cc2)N1c1ccccc1 (stereo not given) | 96.9% | 98.4% | 112% | 99.6% | 111% | 100% | 95.7% | 98.1% | 106% | 120%
23 | CCCCCCNC(=O)Oc1ccc(/C(=C(/C)c2ccc(Cl)cc2)c2ccc(OCCN3CCCCCC3)cc2)cc1 | 52.2% | 83.2% | 96.8% | 76.8% | 40.9% | 83.6% | 92.3% | 74.3% | 63.7% | 45.7%
24 | COc1ccc(NC(=O)CCCCCCNC(=O)C(O)(O)C(F)(F)F)cc1 | 53.2% | 84.1% | 66.1% | 28.3% | 40.2% | 28.5% | 0.885% (active) | 46.3% | 52.9% | 9.56% (active)
